Measured values: publication PMC5540273 (PLoS ONE, 2017)

Key:
Settings in all cases: concentration: 1 μM, replicates: in singlicate; n = 1
[1] = test system: PRKCI
[2] = test system: PRKCQ
[3] = test system: PRKD1
[4] = test system: PRKD2
[5] = test system: PRKD3
[6] = test system: PRKG1
[7] = test system: PRKG2
[8] = test system: T1, PRKR
T1 construct: gene EIF2AK2

[9] = test system: PRKX
[10] = test system: PRP4
[11] = test system: T2, PYK2
T2 construct: gene PTK2B

[12] = test system: QSK
[13] = test system: RAF1
[14] = test system: RET
[15] = test system: RIOK1
[16] = test system: RIOK2
[17] = test system: RIOK3
[18] = test system: RIPK1
[19] = test system: RIPK2
[20] = test system: RIPK4
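Further: KINOMEscan kinase panel screen.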

SMILES | %Inh [1] [%] | %Inh [2] [%] | %Inh [3] [%] | %Inh [4] [%] | %Inh [5] [%] | %Inh [6] [%] | %Inh [7] [%] | %Inh [8] [%] | %Inh [9] [%] | %Inh [10] [%] | %Inh [11] [%] | %Inh [12] [%] | %Inh [13] [%] | %Inh [14] [%] | %Inh [15] [%] | %Inh [16] [%] | %Inh [17] [%] | %Inh [18] [%] | %Inh [19] [%] | %Inh [20] [%]
Cl.Nc1ncnc2occ(-c3ccc(NC(=O)Nc4cc(C(F)(F)F)ccc4F)cc3)c12 [SB-707548] | 25 | 15 | 0 | 20 | 29 | 11 | 7 | 28 | 9 | 8 | 19 | 0 | 78 | 100 | 0 | 0 | 22 | 96 | 42 | 2
Cc1nnc(-c2ccc3ncc(-c4ccc(S(C)=O)cc4)n3c2)o1 (centres unmarked) | 0 | 0 | 0 | 13 | 0 | 0 | 0 | 0 | 19 | 2 | 0 | 0 | 49 | 9 | 0 | 0 | 0 | 0 | 21 | 24
COc1ccc(CNC(=O)NC2CCN(c3ccnc(Nc4ccc(OC)cc4)n3)C2)cc1 (centres unmarked) [GSK1379727] | 12 | 0 | 0 | 8 | 0 | 0 | 0 | 0 | 11 | 23 | 1 | 0 | 12 | 15 | 8 | 0 | 18 | 50 | 0 | 0
O=c1cc(N2CCOCC2)nc2n(Cc3cccc(Cl)c3Cl)c(C3CC3)nn12 [GSK2358994] | 4 | 0 | 13 | 0 | 17 | 14 | 0 | 0 | 0 | 0 | 0 | 0 | 0 | 8 | 13 | 25 | 37 | 0 | 0 | 16
COc1ccc(Nc2nccc(N3CCC(NC(=O)Nc4cc(C)ccc4C)C3)n2)cc1 (centres unmarked) [GSK1379741] | 7 | 22 | 0 | 0 | 4 | 0 | 0 | 0 | 6 | 22 | 7 | 1 | 13 | 52 | 25 | 0 | 0 | 0 | 14 | 8
Cn1cc(-c2ccc3c(c2)CCN3C(=O)Cc2ccccc2Cl)c2c(N)ncnc21 [GSK2608885] | 10 | 83 | 0 | 47 | 54 | 0 | 0 | 0 | 19 | 8 | 38 | 23 | 94.9 | 99.9 | 23 | 0 | 21 | 0 | 99.4 | 0
N#Cc1ccc(-c2cc(-c3c[nH]nc3-c3ccccn3)ccn2)cc1 [GW693028] | 0 | 15 | 63 | 40 | 0 | 0 | 0 | 0 | 2 | 41 | 0 | 12 | 1 | 12 | 0 | 0 | 0 | 0 | 49 | 5
Cc1c(Cn2c(C)nn3c(=O)cc(N4CCOC(C)C4)nc23)cccc1C(F)(F)F (centres unmarked) [GSK2344444] | 0 | 0 | 0 | 0 | 22 | 14 | 0 | 0 | 3 | 0 | 0 | 4 | 0 | 1 | 27 | 10 | 0 | 0 | 0 | 7
CN(C(=O)c1ccc(-c2cc(-c3c[nH]nc3-c3ccccn3)ccn2)cc1)C1CCOCC1 [GW810083] | 18 | 0 | 10 | 0 | 0 | 0 | 10 | 0 | 0 | 0 | 0 | 0 | 0 | 17 | 54 | 0 | 33 | 0 | 0 | 69
COc1ccc(Nc2ncc(C#N)c(Nc3ccccc3C(N)=O)n2)cc1N1CCN(C)CC1.Cl [GSK1558669] | 96.6 | 96.5 | 93.1 | 89 | 99 | 76 | 54 | 87 | 52 | 79 | 99.2 | 94.7 | 32 | 99.9 | 100 | 98.7 | 79 | 74 | 76 | 98.9
